Laboratory results taken from the supplement of paper PMC8728848.
The entries come from a sample that favours the strongest signals as a whole.

test system: Gal(b1-4)GlcNAc(b1-3)Gal(b1-4)Glc; assay: glycan array binding signal (z-score within array); higher = stronger binding; conditions: glycan notation: IUPAC condensed, linker removed
Summary of the method: (§1)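 From the Consortium for Functional Glycomics database, 3228 arrays were curated, keeping only those whose protein sequence was available. Binding is given as a within-array Z-score averaged across arrays sharing a protein sequence and across linkers. Negative Z-scores can be read as non-binding.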

Sequence of PILRa (Mus musculus), Q2YSF3 (Q2YSF3 entry or part of it): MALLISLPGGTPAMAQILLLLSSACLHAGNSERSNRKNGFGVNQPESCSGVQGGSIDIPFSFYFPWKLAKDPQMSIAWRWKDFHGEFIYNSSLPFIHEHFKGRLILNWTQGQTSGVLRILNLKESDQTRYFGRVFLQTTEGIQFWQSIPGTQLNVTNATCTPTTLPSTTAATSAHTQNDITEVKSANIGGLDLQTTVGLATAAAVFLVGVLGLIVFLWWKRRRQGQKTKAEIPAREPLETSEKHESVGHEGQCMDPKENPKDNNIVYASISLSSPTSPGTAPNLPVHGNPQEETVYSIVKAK
Sequence of SRLC (Mus musculus), Q8VIF6 (Q8VIF6 other isoform, or with tags, fused parts or gaps): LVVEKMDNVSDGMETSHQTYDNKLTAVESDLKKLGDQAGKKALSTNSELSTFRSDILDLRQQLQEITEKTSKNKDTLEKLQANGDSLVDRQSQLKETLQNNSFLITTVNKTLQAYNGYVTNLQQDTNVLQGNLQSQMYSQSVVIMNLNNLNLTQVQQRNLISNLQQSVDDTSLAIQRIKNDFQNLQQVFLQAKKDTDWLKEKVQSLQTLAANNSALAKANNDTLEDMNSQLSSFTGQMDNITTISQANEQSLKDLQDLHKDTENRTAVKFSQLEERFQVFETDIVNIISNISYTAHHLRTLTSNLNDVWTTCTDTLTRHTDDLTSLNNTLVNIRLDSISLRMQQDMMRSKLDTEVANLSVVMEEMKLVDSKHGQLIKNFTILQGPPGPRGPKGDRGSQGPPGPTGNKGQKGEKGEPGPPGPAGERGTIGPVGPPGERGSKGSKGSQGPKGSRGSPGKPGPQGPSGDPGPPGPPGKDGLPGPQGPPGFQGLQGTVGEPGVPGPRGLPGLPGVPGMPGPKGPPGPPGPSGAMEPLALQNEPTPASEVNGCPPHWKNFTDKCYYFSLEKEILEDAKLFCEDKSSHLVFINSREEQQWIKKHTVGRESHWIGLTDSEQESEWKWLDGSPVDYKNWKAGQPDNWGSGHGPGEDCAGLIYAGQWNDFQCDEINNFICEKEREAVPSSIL
Sequence of Neurocan (Homo sapiens), O14594 (O14594 other isoform, or with tags, fused parts or gaps): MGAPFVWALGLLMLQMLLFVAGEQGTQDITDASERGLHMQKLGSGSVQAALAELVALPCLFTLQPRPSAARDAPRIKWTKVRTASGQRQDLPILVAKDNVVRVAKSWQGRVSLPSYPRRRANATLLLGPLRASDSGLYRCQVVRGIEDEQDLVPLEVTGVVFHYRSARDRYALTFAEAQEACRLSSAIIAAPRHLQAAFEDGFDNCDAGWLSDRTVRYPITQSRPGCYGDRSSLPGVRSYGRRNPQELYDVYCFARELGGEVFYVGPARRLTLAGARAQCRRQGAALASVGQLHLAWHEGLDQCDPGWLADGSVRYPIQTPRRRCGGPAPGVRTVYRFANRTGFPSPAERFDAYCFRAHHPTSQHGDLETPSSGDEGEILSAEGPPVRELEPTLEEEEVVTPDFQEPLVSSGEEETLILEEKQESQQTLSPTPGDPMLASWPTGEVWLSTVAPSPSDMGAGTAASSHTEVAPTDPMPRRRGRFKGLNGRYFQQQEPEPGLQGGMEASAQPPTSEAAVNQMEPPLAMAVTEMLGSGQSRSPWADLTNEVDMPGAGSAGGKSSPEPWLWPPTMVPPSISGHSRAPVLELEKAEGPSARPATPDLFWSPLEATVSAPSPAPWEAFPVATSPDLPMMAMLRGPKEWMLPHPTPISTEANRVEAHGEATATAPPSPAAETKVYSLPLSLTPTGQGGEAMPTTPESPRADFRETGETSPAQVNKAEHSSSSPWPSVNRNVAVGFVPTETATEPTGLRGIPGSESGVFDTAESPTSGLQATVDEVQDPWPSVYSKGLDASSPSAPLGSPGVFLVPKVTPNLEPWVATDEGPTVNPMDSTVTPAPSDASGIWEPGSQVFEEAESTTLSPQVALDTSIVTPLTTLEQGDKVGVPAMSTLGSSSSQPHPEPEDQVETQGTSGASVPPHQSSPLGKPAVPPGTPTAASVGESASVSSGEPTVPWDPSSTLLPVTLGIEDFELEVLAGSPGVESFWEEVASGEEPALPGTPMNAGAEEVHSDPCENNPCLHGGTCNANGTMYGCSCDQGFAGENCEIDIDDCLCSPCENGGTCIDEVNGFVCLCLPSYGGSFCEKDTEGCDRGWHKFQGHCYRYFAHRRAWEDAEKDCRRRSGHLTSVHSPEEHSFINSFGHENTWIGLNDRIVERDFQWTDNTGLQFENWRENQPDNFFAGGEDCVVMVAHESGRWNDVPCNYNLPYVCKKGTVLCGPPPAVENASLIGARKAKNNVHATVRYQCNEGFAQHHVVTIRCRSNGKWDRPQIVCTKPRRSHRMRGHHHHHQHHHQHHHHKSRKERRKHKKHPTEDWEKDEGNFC
Sequence of CHI3L1 (Homo sapiens), P36222 (P36222 whole entry): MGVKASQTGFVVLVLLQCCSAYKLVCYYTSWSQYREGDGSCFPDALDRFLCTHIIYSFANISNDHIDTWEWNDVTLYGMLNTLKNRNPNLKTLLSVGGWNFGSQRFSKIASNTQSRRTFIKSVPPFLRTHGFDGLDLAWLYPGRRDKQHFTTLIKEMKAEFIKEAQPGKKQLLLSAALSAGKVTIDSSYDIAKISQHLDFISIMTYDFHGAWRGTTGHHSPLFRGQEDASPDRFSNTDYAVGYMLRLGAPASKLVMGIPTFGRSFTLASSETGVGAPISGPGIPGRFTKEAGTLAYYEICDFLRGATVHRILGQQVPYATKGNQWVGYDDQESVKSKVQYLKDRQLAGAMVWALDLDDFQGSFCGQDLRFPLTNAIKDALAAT
Sequence of wLAT-1A (Homo sapiens), Q01650 (Q01650 whole entry): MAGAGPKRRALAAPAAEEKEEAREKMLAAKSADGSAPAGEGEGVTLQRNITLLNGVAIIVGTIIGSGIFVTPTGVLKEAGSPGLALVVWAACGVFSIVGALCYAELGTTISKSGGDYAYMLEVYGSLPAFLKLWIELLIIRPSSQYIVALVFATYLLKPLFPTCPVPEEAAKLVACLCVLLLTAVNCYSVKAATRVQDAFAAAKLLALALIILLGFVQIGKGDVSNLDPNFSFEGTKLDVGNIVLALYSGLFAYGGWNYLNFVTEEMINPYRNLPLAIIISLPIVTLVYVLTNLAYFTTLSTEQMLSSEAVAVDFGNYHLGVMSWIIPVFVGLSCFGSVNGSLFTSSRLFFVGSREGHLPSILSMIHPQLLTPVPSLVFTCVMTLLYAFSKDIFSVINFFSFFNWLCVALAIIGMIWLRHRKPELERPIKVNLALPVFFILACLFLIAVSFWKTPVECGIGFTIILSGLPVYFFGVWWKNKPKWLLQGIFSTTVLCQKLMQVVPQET

Substance | glycan array binding signal (z-score)
CHI3L1 (Homo sapiens), P36222 | -0.106
Neurocan (Homo sapiens), O14594 | -0.263
Siglec-8 (Homo sapiens), Q9NYZ4 | -0.209

test system: Gal(b1-4)GlcNAc(b1-6)GalNAc; assay: as above; conditions: glycan notation: IUPAC condensed, linker removed
Summary of the method: as §1

Substance | glycan array binding signal (z-score)
SRLC (Mus musculus), Q8VIF6 | -0.239
PILRa (Mus musculus), Q2YSF3 | -0.218
MpAFP RI GFP (Marinomonas primoryensis) | -0.359
wLAT-1A (Homo sapiens), Q01650 | 0.12
